Results on 19 molecules are retold here after PMC13494018.

B1: d1r6_design_ppi_17_dldesign_0_cycle0_af2pred (protein)
chain: MDFAASAQAAQRDAERLAERGIASGDAADLRRATEAVEQLLEIVQGLAAQGAAEAGEQLQAAVERTRAALERTRAAAAAAEAAAA
B2: d1r6_design_ppi_612_dldesign_0_cycle1_af2pred (protein)
chain: GAALEEQAKKIAEEAIEKIKKGAETGSLSPEEILALASKTVAQLSAIAIASKGGVAAGAGAVEVQKVAAEAL
B3: d1r6_design_ppi_250_dldesign_0_cycle0_af2pred (protein)
chain: SAALAAARGAILQAALSLGVERAREAFARVEASDPAEAAALAEALAAEAAARDPAIGARAAAGAAALRAA
B4: d1r6_design_ppi_725_dldesign_0_cycle0_af2pred (protein)
chain: AELAATHMAGVEALNRARAAAVALVALDPARGAAWLAEADELGRRLNEAAADASRAEELKRITEELEKLAERIAAERDAAAA
B5: d1r6_design_ppi_265_dldesign_0_cycle1_af2pred (protein)
chain: AAAQARALGAVAKQAVLDGKFDEAKQLIEGLVNLAQADPAAAPQAAKEMKEIAKAAEEKAKADPANAAKYKALAKVAAAAAKEAEKAA
B6: d1r6_design_ppi_671_dldesign_0_cycle1_af2pred (protein)
chain: AVEEALKKAEEAAKELEKVAKELGDKEAKEKAKQVKSLIEFAKVAAEAGDEKTALHAAKQAKELAEKALKEAKAKLEAKKAEEEKLKK
B7: d1r6_design_ppi_106_dldesign_0_cycle0_af2pred (protein)
chain: AAISRAMYHHALGLADAANREAHLAAAAALRAALSPEDAARAEAQIAKIEAAAAANQAAAAAARAARAAAA
B8: d1r6_design_ppi_81_dldesign_0_cycle1_af2pred (protein)
chain: AATQQILITAAVMLEERLDELGRAAEVAAMALLYGAAFGSLEKAREKLEELAATLSAEEAARARATFDEAVAAAQAAA
B9: d1r6_design_ppi_106_dldesign_0_cycle1_af2pred (protein)
chain: DLISKAVYYYALGIADPANAAEYKAKAQAEIDKLSPEEAAKAKAELEKVTKSQEELAAKSAERAAARAAAA
B10: d1r6_design_ppi_166_dldesign_0_cycle0_af2pred (protein)
chain: SAVAADGAAALAVAADLMAAGKEYAAAGDLANAARAYQSARALAATMAAAAAAAGDAATAAALAAAAAAAAAAEAEVKA
B11: d1r6_design_ppi_780_dldesign_0_cycle1_af2pred (protein)
chain: NAAATRAFSLAVARQAEETAKQVAGVDPELAKKLKELAKEVRKLAADPATHLQAVEATIEALKAIGEANKKLA
B12: d1r6_design_ppi_627_dldesign_0_cycle1_af2pred (protein)
chain: DEVQREIRERVERGRETAKRAAQHPATAPIAAAIRATAERAEAASSDPERALNYAQMTDVAIANGELALAQVAA
B13: d1r6_design_ppi_647_dldesign_0_cycle0_af2pred (protein)
chain: SKAELLAYKALAAAAKNALEQVKTGEEAEKAVESLKKMAEALGDEETAKLAEEALKAIKKSKEEGEKKLEEAKKYAEKKAKEAA
B14: d1r6_design_ppi_754_dldesign_0_cycle1_af2pred (protein)
chain: GKEEELLKKAKEYFEEAEKYIKELEEVAAKAGPAAKGLVTFTKNYFERLKAKAEKATPEEALKLAKEAYDFAKDALEAAKTTLAALE
B15: d1r6_design_ppi_2_dldesign_0_cycle1_af2pred (protein)
chain: EQYFTDRDIAAAEAAAAKYAALAADPEARAYAARFREAAALIRDPATRAEGIDLLAATEAAAAAHAKALAA
B16: d1r7_design_ppi_3_dldesign_0_cycle1_af2pred (protein)
chain: AAEAAALYEATRAAAEALARVDPALAAEAARLRGQALRYYSLTFVDPAAGRAGVAAVLAEAKRLLAAARARA
B17: d1r6_design_ppi_906_dldesign_0_cycle0_af2pred (protein)
chain: AAAAQAEVTIKMGEAVIKQGEEWIEHPEYAEHAAKLLEAVADIAKATAKAAAAADAELAKKVEETRKKLEEVREKAKAVAEA
B18: d1r6_design_ppi_905_dldesign_0_cycle0_af2pred (protein)
chain: AAVEAAQEEALRALEEARALAREVLAADPERAARVAARIEEAAELVRDGEKINEGLALLVELAAESPAEVKPALMRAAALAGRAYVLR
B19: d1r6_design_ppi_480_dldesign_0_cycle1_af2pred (protein)
chain: AAETQQAADIIIANAEHAKRLAKENPEAGEKLVEVLEESAKWVEAKDPEAGAKAKKAVEEAKKVAEAVKAAREAAKALA

Values without a mark were called inactive. How the calls were made is not given here.

The target in the experiment is CD276, Q5ZPR3.
Sequence of CD276, Q5ZPR3 (Q5ZPR3 whole entry): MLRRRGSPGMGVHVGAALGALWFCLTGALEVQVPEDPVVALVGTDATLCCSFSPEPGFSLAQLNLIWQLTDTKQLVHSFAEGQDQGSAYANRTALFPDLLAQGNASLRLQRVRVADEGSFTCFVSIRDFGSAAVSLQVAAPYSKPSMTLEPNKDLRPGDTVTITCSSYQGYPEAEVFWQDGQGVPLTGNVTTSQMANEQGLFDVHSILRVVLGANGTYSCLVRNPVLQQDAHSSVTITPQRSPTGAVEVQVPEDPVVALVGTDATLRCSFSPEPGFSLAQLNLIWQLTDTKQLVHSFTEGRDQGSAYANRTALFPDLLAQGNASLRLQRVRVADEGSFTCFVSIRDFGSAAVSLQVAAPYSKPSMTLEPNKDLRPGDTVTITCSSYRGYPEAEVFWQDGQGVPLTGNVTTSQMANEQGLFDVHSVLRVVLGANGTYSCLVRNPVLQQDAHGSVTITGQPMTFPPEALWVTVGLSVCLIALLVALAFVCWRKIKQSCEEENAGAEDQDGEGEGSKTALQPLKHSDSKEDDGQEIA
For B1, the “binding in a display sort” value was “not found”.

On to B2, for which the “binding in a display sort” value was “not found”.

As for B3, the “binding in a display sort” value was “not found”.

With B4, the “binding in a display sort” value was “not found”.

In the case of B5, the “binding in a display sort” value is “not found”.

Consider B6, for which the “binding in a display sort” value was “not found”.

Regarding B7, the “binding in a display sort” value is “not found”.

Turning to B8, the “binding in a display sort” value was “not found”.

In the case of B9, the “binding in a display sort” value was “not found”.

In the case of B10, the “binding in a display sort” value is “not found”.

With B11, the “binding in a display sort” value is “not found”.

For B12, the “binding in a display sort” value was “not found”.

As for B13, the “binding in a display sort” value was “not found”.

Consider B14, for which the “binding in a display sort” value is “not found”.

For the molecule B15, the “binding in a display sort” value is “not found”.

As to B16, the “binding in a display sort” value was “not found”.

Turning to B17, the “binding in a display sort” value was “not found”.

Regarding B18, the “binding in a display sort” value is “not found”.

Turning to B19, the “binding in a display sort” value was “not found”.
